Bioassay records (PubChem BioAssay)
Only some compounds are listed: those with a hit (about 8.2% of all), similar ones and a draw of the others.
ELG1 DNA repair: blocks ELG1-dependent DNA repair in HEK293T cells. Potency, µM (titrated, usually from 46.1 µM), without a hit: at the top dose activity change, negative = inhibition, actives largely listed as inhibitors. AID 504467. HEK293T ELG1-luciferase reporter, luminescence, 16 h; DNA damage induced by 5-fluorouridine. 2.3% of 330,000 active; also: % is scaled to controls: 0 for no effect and ±100 for the full control effect; nearly all actives have a fitted effect of over 55% in size
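5-Fluorouridine DNA damage + compound/DMSO, 2,000 cells/well, 16 h, 37 °C/5% CO2. ONE-Glo, 30 min RT, luminescence. Readout = decrease in reporter signal.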
KB-3-1 tox: kills parental KB-3-1 adenocarcinoma cells; KB-3-1 viability, CellTiter-Glo ATP luminescence, 72 h; Potency, µM (top dose mostly 46.1 µM), most hits filed as cytotoxic; 1.4% of 400,000 active; AID 1347075; also: % is scaled to controls: 0 for no effect and ±100 for the full control effect; nearly all actives have a fitted effect of over 60% in size
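Cytotoxicity measured as CellTiter-Glo luminescence after 72 h at 37 C. Compound titrations were pinned onto drug-naive KB-3-1 parental adenocarcinoma cells grown in DMEM with 10% FBS, and normalized data fitted to concentration-response curves.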
KB-V1 cytotox: kills drug-selected multidrug resistant KB-V1 cells; Potency, µM (titrated, usually from 46.1 µM), actives largely listed as cytotoxic; 3.4% of 400,000 active; KB-V1 MDR cells viability, CellTiter-Glo, 72 h; AID 1347076; also: % is scaled to controls: 0 for no effect and ±100 for the full control effect; nearly all actives have a fitted effect of over 60% in size
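Drug-selected KB-V1 cells, grown in DMEM lacking phenol red with 10% FBS, receive compound titrations; after three days at 37 degrees C, surviving cell ATP is quantified by CellTiter-Glo luminescence and responses normalized and curve-fitted.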
MCF10A rereplic: induces DNA re-replication in MCF 10a normal breast cells; MCF 10A DNA re-replication, Hoechst nuclear intensity, 48 h; AID 624296; 2.9% of 350,000 active; Potency, µM (doses to about 46.1 µM), inactives show at the highest dose activity, positive = re-replication, hits mostly activators; also: % of control where 0% means no effect; nearly all actives have a fitted effect of over 50% in size
SW480 rerep: inducers of DNA re-replication in SW480 colon cancer cells; SW480 DNA re-replication, Hoechst DNA content imaging, 48 h; Potency, µM (doses to about 46.1 µM), without a hit: top-dose re-replication activation, usual class: activators; 1.8% of 340,000 active; also: % of control where 0% means no effect; nearly all actives have a fitted effect of over 55% in size
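Image-based read-out: total Hoechst fluorescence of nuclei (405 nm excitation, 500-530 nm emission), with hits raising the fraction of high-intensity nuclei. SW480 colon cells incubated 48 hr with compounds at 37 C.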
ELG1 FLuc counter: luciferase inhibition in cell-free luciferin readout for ELG1 hits | shares compounds with ELG1 DNA repair | cell-free firefly luciferase luminescence counter-screen, ViewLux | Potency, µM (titrated, usually from 46.1 µM), without a hit: at the highest dose activity change, negative = inhibition, hits mostly inhibitors | 3% of 350 active | AID 624247; also: % is scaled to controls: 0 for no effect and ±100 for the full control effect
ELG1-Luc inh: human ELG1 repair inhibition, luciferase-tagged ELG1 confirmation; Potency, µM (highest dose often 46.1 µM), inactives show at the top dose activity change, negative = inhibition, usual class: inhibitors; HEK293T ELG1-luciferase levels, luminescence; cells co-treated with 5-fluorouridine; shares compounds with ELG1 DNA repair; 68% of 670 active; also: % is scaled to controls: 0 for no effect and ±100 for the full control effect; nearly all actives have a fitted effect of over 55% in size
Target sequence (Q96QE3 whole entry, looked up): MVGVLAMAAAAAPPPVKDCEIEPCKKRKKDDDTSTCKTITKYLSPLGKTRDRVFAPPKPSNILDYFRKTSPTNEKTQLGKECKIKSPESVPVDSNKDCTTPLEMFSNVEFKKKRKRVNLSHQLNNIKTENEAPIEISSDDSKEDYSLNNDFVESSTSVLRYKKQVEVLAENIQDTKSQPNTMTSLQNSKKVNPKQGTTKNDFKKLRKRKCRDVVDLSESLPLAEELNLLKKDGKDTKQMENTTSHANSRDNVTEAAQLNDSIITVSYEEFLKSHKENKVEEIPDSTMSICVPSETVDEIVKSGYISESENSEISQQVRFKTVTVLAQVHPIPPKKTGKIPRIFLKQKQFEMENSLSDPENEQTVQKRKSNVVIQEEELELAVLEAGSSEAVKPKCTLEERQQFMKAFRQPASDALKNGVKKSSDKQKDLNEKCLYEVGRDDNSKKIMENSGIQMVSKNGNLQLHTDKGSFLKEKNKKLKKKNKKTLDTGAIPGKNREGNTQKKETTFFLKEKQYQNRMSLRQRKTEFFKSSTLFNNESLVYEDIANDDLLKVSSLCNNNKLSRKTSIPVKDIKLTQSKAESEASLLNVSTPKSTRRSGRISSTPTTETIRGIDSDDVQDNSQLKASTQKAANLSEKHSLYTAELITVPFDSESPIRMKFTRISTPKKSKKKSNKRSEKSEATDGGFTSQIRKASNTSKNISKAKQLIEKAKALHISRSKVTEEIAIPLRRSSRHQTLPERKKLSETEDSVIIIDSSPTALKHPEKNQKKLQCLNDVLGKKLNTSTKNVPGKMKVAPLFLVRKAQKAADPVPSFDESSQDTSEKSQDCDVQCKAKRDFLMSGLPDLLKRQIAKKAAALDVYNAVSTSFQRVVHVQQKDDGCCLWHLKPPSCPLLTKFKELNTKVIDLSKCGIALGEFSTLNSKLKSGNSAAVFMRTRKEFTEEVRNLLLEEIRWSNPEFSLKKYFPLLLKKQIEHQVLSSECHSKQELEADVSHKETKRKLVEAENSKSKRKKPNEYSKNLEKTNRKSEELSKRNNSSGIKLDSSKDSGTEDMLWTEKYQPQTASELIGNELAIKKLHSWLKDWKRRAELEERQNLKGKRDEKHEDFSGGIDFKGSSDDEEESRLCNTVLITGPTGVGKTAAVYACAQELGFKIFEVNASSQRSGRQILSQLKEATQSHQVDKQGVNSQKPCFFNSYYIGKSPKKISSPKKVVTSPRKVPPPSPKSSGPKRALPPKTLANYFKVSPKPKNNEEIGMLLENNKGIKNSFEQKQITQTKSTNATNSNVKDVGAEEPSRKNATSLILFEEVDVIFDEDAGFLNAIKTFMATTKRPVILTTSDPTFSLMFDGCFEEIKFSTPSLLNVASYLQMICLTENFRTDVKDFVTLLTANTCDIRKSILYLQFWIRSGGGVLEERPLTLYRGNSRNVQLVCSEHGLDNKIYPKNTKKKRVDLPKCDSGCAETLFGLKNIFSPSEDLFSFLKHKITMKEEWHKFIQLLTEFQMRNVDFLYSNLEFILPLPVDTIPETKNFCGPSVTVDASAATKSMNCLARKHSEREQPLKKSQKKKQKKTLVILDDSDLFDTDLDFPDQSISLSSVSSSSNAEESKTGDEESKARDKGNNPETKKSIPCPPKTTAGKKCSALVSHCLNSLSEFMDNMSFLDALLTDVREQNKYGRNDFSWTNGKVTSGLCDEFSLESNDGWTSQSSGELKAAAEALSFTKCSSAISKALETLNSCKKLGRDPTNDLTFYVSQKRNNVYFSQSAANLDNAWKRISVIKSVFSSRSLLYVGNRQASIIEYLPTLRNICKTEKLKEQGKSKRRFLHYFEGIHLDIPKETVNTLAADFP
ELG1 MMS Luc: confirmation of human ELG1 repair inhibitors, MMS stimulated; shares compounds with ELG1 DNA repair; HEK293T luciferase-tagged ELG1 level, MMS stimulated; Potency, µM (doses to about 46.1 µM), without a hit: at the highest dose activity change, negative = inhibition, most hits filed as inhibitors; 53% of 670 active; also: % is scaled to controls: 0 for no effect and ±100 for the full control effect; nearly all actives have a fitted effect of over 60% in size
ELG1 5-FU: confirmation of ELG1 repair inhibitors: viability with 5FU; shares compounds with ELG1 DNA repair; cell viability with 5-FU, ELG1-dependent repair; Potency, µM (titrated, usually from 46.1 µM), for inactives: top-dose activity change, negative = viability loss, usual class: cytotoxic; 670 tested, under 10 active; AID 624250;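 also: ELG1-luc HEK293T cells cotreated with 5-fluorouridine at 10 µM final; viability measured 16 h after compound addition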
ELG1 MMS viab: confirmation of ELG1 repair inhibitors: viability with MMS | shares compounds with ELG1 DNA repair | Cell viability with MMS, ELG1-dependent DNA repair | Potency, µM (doses to about 46.1 µM), without a hit: at the highest dose activity change, negative = viability loss, actives largely listed as cytotoxic | 33% of 670 active | AID 624251;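 also: ELG1-luc HEK293T cells co-treated with 10 µM MMS; viability read 16 h after compound addition; % is scaled to controls: 0 for no effect and ±100 for the full control effect; nearly all actives have a fitted effect of over 60% in size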
ELG1 unstim viab: unstimulated viability counter-screen for ELG1 repair hits; shares compounds with ELG1 DNA repair; cell viability counter-screen, unstimulated, luminescence; Potency, µM (top dose mostly 45.9 µM), for the others: at the highest dose activity change, negative = loss of viability, hits mostly cytotoxic; 8% of 900 active;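 also: compound exposure lasted 16 hours before reading; % is scaled to controls: 0 for no effect and ±100 for the full control effect; nearly all actives have a fitted effect of over 55% in size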
FLuc enzyme: inhibits purified firefly luciferase, counter-screen for ELG1 hits; AID 624253; shares compounds with ELG1 DNA repair; purified firefly luciferase, luminescence counter-screen; Potency, µM (series often up to 57.5 µM), without a hit: at the highest dose activity, negative = inhibition, hits mostly inhibitors; 10% of 350 active; also: % is scaled to controls: 0 for no effect and ±100 for the full control effect
* = called active by the depositor. Calls follow the shape of the dose curve; as a rule, active = well fitted curve in the direction sought with a large enough effect; inconclusive = small, poorly fitted or top-dose-only effect, or another doubt; inactive = no such curve, though single readings can be large; an effect the other way counts as inactive or inconclusive. Potency is read from the fitted curve at half-maximal effect.

Screening COc1ccc(Cn2c(C(=O)O)c(CNCc3ccco3)c3ccc(OC)cc32)cc1 returned KB-3-1 tox inactive and KB-V1 cytotox inactive.
For O=C(NCc1ccc(Cl)cc1)C1CCN(c2nn3cc(-c4ccc(F)cc4)nc3s2)CC1 the results were KB-3-1 tox inactive and KB-V1 cytotox inactive.
For COc1cc2c(cc1OC)C(COc1ccc3c(C)cc(=O)oc3c1)N(C(=O)c1ccco1)CC2 (centres undefined) the results were ELG1 DNA repair 2.31µM*, KB-3-1 tox inconclusive, KB-V1 cytotox inconclusive, MCF10A rereplic 17.8%, SW480 rerep 10.6%, ELG1 FLuc counter 6.1%, ELG1-Luc inh 5.61µM*, ELG1 MMS Luc 22.3µM*, ELG1 5-FU -3.6%, ELG1 MMS viab inconclusive, ELG1 unstim viab inconclusive and FLuc enzyme -10.2%.
`COc1ccccc1C(=O)COC(=O)c1ccc(Cl)nc1` gave ELG1 DNA repair inconclusive, KB-3-1 tox inactive, KB-V1 cytotox inconclusive, MCF10A rereplic -3.6% and SW480 rerep -7.5%.
`Cc1ccc(C)c(N2CCN(C3(c4ccccc4)C(=O)c4ccccc4C3=O)CC2)c1` gave KB-3-1 tox inactive and KB-V1 cytotox inconclusive.
For CCOc1ccc(C2C(C(=O)Nc3ccccc3)=C(C)Nc3nc(SCc4cccc(OC)c4)nn32)cc1 (centres undefined) the results were KB-3-1 tox inactive and KB-V1 cytotox inactive.
`CC1CCC(NC(=O)CN2C(=O)NC(C)(C)C2=O)CC1` (centres undefined) gave ELG1 DNA repair 23.4%, KB-3-1 tox inactive, KB-V1 cytotox inactive, MCF10A rereplic -0.9%, SW480 rerep -7.9%, ELG1 FLuc counter 70.9%, ELG1 unstim viab -17.4% and FLuc enzyme -3.2%.
Screening COc1ccccc1/C=C/c1nc2ccccc2s1 returned KB-3-1 tox inactive, KB-V1 cytotox inactive and ELG1 unstim viab -1.5%.
`Cc1ccc(S(=O)(=O)NCc2ccc(C(=O)N3CCN(c4ccc([N+](=O)[O-])cc4)CC3)cc2)cc1` gave ELG1 DNA repair 2.31µM*, KB-3-1 tox inconclusive, KB-V1 cytotox inconclusive, MCF10A rereplic 4.8%, SW480 rerep -5.0%, ELG1-Luc inh 7.91µM*, ELG1 MMS Luc 1.58µM*, ELG1 5-FU -8.5%, ELG1 MMS viab 1.77µM* and ELG1 unstim viab inconclusive.
COc1cc(/C=N/Nc2nc3ccccc3[nH]2)cc(Br)c1OCC(=O)N(C)C was read as ELG1 DNA repair inconclusive, KB-3-1 tox inactive, KB-V1 cytotox inactive, MCF10A rereplic 1.3% and SW480 rerep -9.0%.
Screening S=C(NC1CC1)N1CCc2ccccc2C1 returned ELG1 DNA repair 20.8%, KB-3-1 tox inactive, KB-V1 cytotox inactive, MCF10A rereplic -8.8% and SW480 rerep -6.9%.
For COc1ccc(-c2cc(C(F)(F)F)n3nc(C(=O)Nc4cc(C)on4)cc3n2)cc1OC the results were ELG1 DNA repair 3.66µM*, KB-3-1 tox inactive, KB-V1 cytotox inconclusive, MCF10A rereplic inconclusive, SW480 rerep 0.7%, ELG1-Luc inh inconclusive, ELG1 MMS Luc -4.3%, ELG1 5-FU inconclusive, ELG1 MMS viab inconclusive and ELG1 unstim viab 2.7%.
COc1ccccc1CCNC(=O)C(=O)NCC1CCCN1S(=O)(=O)c1ccccc1 (centres undefined) was read as ELG1 DNA repair 4.11µM*, KB-3-1 tox inactive, KB-V1 cytotox 20.6µM*, MCF10A rereplic inconclusive, SW480 rerep inconclusive, ELG1-Luc inh 14.1µM*, ELG1 MMS Luc 15.8µM*, ELG1 5-FU -3.4%, ELG1 MMS viab inconclusive and ELG1 unstim viab 22.3µM*.
CCc1nc(CN2CCN(c3ccc(C(F)(F)F)cn3)CC2)c(C)[nH]1 was read as ELG1 DNA repair inconclusive, KB-3-1 tox inconclusive, KB-V1 cytotox inconclusive, MCF10A rereplic inconclusive, SW480 rerep -3.6%, ELG1-Luc inh inconclusive, ELG1 MMS Luc 3.15µM*, ELG1 5-FU -3.5%, ELG1 MMS viab 4.45µM* and ELG1 unstim viab inconclusive.
Screening COc1cc(Cl)c(C)cc1NC(=O)CN(C)Cc1cccc(OC)c1OC returned ELG1 DNA repair 2.59µM*, KB-3-1 tox inactive, KB-V1 cytotox inconclusive, MCF10A rereplic inconclusive, SW480 rerep 12.6%, ELG1-Luc inh 25µM*, ELG1 MMS Luc 15.8µM*, ELG1 5-FU 5.7%, ELG1 MMS viab 14.1µM* and ELG1 unstim viab inconclusive.
Screening Cc1cccc(NC(=O)CSc2nc(=O)n(Cc3cccnc3)c3c2CCC3)c1C returned KB-3-1 tox inactive and KB-V1 cytotox inactive.
For COc1ccc(C(OC(=O)c2ccco2)C(=O)NC2CCCCC2)cc1 (centres undefined) the results were ELG1 DNA repair 3.8%, KB-3-1 tox inactive, KB-V1 cytotox inactive, MCF10A rereplic 0.2% and SW480 rerep 0.4%.
`Cc1ccc(NS(=O)(=O)c2cccc(C(=O)N3CCCCCCC3)c2)cc1` gave ELG1 DNA repair -14.0%, KB-3-1 tox inactive, KB-V1 cytotox inconclusive, MCF10A rereplic 29.0% and SW480 rerep -14.9%.
`Nc1[nH]c(C(=O)c2ccccc2)c(-c2ccncc2)c1C(=O)NCCc1c[nH]c2ccccc12` gave KB-3-1 tox inactive and KB-V1 cytotox inactive.
